Assay outcomes from PubChem.
PNC assembly inh = inhibitors of perinucleolar compartment assembly; PC3M PTB-GFP, PNC prevalence imaging, 16 h; stronger effect = lower value; activity change (PNC), negative = inhibition, % at 10 µM; 3.1% of 140,000 active;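 active = readout at or below -70, meaning at least 70% loss of cells showing the perinucleolar compartment, a nuclear body marking cancer cells; inconclusive = readout between -30 and a set limit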;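 note: plate controls were DMSO wells for no effect and camptothecin positive control wells for full effect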
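Read-out is percentage of cells bearing a perinucleolar compartment, from automated 20x imaging of fixed, Hoechst-stained PC3M PTB-GFP cells. Cells were seeded 4 h, then exposed 16 h to compound (23 nl of library stock) in duplicate plates.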
HPGD inh = blocks human HPGD enzyme activity; P15428; purified HPGD, NADH fluorescence kinetic, PGE2 substrate; Potency, µM, without a hit: at the highest dose activity change, negative = inhibition, usual class: inhibitors; 4.3% of 150,000 active; note: potency is the fitted concentration of half-maximal effect
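NADH formation kinetics: reaction with 30 uM PGE2 and 1 mM NAD+ (final), 20 nM enzyme, Tris-HCl pH 8 with Tween 20, after 15 min compound preincubation at room temperature. Fluorescence change, last versus first of five reads.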
LMNA splice mod = modulators of lamin A splicing; AID 1487; HeLa LMNA splicing GFP/RFP minigene ratio, 48 h; Potency, µM (doses to about 46.1 µM), for inactives: at the top dose ratio change, negative = inhibition, actives largely listed as inhibitors; 0.01% of 200,000 active; active = well fitted inhibition curve with a large enough effect in the signal ratio, with a control signal flat, not every such curve was filed as active; inconclusive = small, poorly fitted or top-dose-only effect, or effect the other way, or a change in a side signal; the % refers to the signal ratio; note: potency is the fitted concentration of half-maximal effect
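S3 HeLa cells stably expressing lamin A-EGFP splicing minigene plus DsRed2, 600 cells/well, 48 h compound exposure at 37C. Laser-scanning cytometry; analysed as GFP (500-530 nm)/RFP (575-640 nm) total intensity ratio; 0.5% DMSO vehicle.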
Luc counter = blocks Kinase-Glo luciferase, a counter-screen artifact; Potency, µM (doses to about 38.3 µM), inactives show top-dose activity change, negative = inhibition, most hits filed as inhibitors; Q27757; 0.28% of 200,000 active; Kinase-Glo luciferase, ATP luminescence, 8 min; active = well fitted inhibition curve with a large enough effect; inconclusive = small, poorly fitted or top-dose-only effect; note: potency is the fitted concentration of half-maximal effect; nearly all actives have a fitted effect of over 60% in size
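Kinase-Glo luciferase light output from ATP and luciferin was measured with 10 uM ATP, within the enzyme's linear range. Buffer: 50 mM imidazole pH 7.2, 50 mM KCl, 7 mM MgCl2, 0.01% Tween 20, 0.05% BSA; luminescence read after 8 min at ambient temperature.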
ALDH1A1 inh = inhibitors of human aldehyde dehydrogenase 1A1; P00352; Purified ALDH1A1, NADH fluorescence, propionaldehyde substrate; Potency, µM (highest dose often 75.3 µM), without a hit: at the highest dose activity, negative = inhibition, usual class: inhibitors; 7.3% of 220,000 active; AID 1030;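 note: potency is the fitted concentration of half-maximal effect; plate controls were no enzyme wells and a reference inhibitor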
Target sequence (P00352 whole entry, looked up): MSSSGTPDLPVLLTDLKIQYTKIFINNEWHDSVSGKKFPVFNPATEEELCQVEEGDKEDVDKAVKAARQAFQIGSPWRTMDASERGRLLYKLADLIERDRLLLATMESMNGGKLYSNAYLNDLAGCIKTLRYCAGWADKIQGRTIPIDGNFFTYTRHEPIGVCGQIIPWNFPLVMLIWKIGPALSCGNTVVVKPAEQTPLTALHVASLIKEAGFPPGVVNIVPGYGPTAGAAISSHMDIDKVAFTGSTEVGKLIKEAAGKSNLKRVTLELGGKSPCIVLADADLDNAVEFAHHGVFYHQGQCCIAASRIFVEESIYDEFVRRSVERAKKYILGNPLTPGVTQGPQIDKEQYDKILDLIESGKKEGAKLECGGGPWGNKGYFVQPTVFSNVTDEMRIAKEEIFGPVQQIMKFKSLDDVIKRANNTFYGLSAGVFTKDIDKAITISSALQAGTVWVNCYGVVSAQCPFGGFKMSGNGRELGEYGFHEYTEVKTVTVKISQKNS
* marks the source's active call; other numbers are inactive results; ? = inconclusive; nt = no result given; [ ] = remark or other dose. Sampled rows, rich in hits. Any-hit rate of the full collection: about 10%. Unless noted, calls come from the whole dose curve; as a rule, active = well fitted inhibition curve with a large enough effect (not every such curve was filed as active); inconclusive = small, poorly fitted or top-dose-only effect, or another doubt; inactive = no such curve, though single readings can be large or run the other way. Unless noted, % is set by controls: 0 for no effect and ±100 for the full control effect.

SMILES | PNC assembly inh | HPGD inh | LMNA splice mod | Luc counter | ALDH1A1 inh
COc1ccc(NC(=O)c2ccc(-c3nn(C)c(=O)c4ccccc34)cc2)cc1 | nt | nt | ? | 4.9% | 4.8%
CCCS(=O)(=O)N1CC(=O)N(c2cccc(Cl)c2C)C(C)(C(=O)NC2CCCC2)C1 (stereo not given) | nt | nt | 14.2%[46 µM] | nt | nt
Cc1cccc(NC(=O)Cn2cc(S(=O)(=O)N3CCCC3)c(S(=O)(=O)N3CCCC3)c2)c1C | nt | nt | -0.4%[46 µM] | nt | nt
Cc1ccc(COc2ccccc2C(=S)N2CCCC2)cc1 | nt | nt | -21.3%[46 µM] | -1.7% | 25.1µM*
Cc1ccccc1-c1nc(CNC(=O)Nc2ccccc2)c(C)o1 | nt | nt | -3.8%[46 µM] | nt | nt
COC(=O)c1ccc2c(c1)SC1=C(CCCC1=O)N2 | 23.1 | 39.8µM* | -5.6% | -2.6% | 3.8%
Cn1c(SCC(=O)Nc2nc3ccccc3s2)ncc(C(=O)Nc2ccc(Cl)cc2)c1=O | nt | nt | 13.6%[46 µM] | nt | nt
Cc1cnc(C(=O)Nc2ccc(C(C)C)cc2)cn1 | nt | nt | ? | -1.6% | -2.7%
O=C(NC1CCCCC1)c1cnn2c(C(F)(F)F)cc(-c3ccco3)nc12 | ? | ? | 16.3% | -2.3% | ?
Cn1c(=O)c2c(nc(SCC(=O)NCc3ccc4c(c3)OCO4)n2Cc2ccc(Cl)cc2)n(C)c1=O | -100.0* | -14.6% | -13.4% | -16.0% | -10.1%
CCOCCn1ccc2c(OCC(=O)Nc3cccc(F)c3)cccc2c1=O | nt | nt | 6.3%[46 µM] | nt | nt
Cn1c(=O)n(C)c2cc([N+](=O)[O-])c(N3CCN(C(=O)c4cccc(F)c4)CC3)cc21 | nt | nt | 7.8%[46 µM] | -0.3% | ?
Cc1cccc(-c2nnc(SCC#N)n2C)c1 | nt | nt | ? | -6.2% | 14.8%
COCOc1ccc(Br)cc1C(=O)[C@H]1O[C@H]1c1cccc(OC)c1 | nt | nt | nt | nt | 1.5%[13.5 µM]
CCCCCOC(=O)c1[nH]c2c(c1C)C(=O)CC(c1ccco1)C2 (stereo not given) | -29.0 | -7.6% | ? | 0.4% | 28.2µM*
O=C(CC(=O)c1cccc([N+](=O)[O-])c1)Nc1ccccc1Cl | nt | nt | nt | -0.2% | 3.55µM*
O=C(Cn1nnc(-c2ccccc2F)n1)Nc1ccc2c(c1)OCO2 | 7.0 | -12.9% | -1.6% | 12.3% | 11.0%
C=CCN1CN(Cc2ccco2)CNC1=S | -0.9 | 2.2% | -1.0% | 4.2% | -0.6%
O=C(Nc1ccccc1C(=O)NCc1ccco1)c1ccccc1 | ? | -12.4% | 7.0% | -1.1% | -7.9%
COc1ccc(C(=O)NCC23C=CC(O2)C2C(=O)N(Cc4ccccc4)C(=O)C23)cc1 (stereo not given) | -19.6 | -6.6% | -13.4% | -0.2% | 7.94µM*
O=C(c1cccnc1)N1CCN(Cc2cccc(Br)c2)CC1 | -14.3 | -10.9% | -4.5% | -2.5% | 10µM*
CC(=O)Nc1ccc(S(=O)(=O)NC2(C(F)(F)F)C(=O)Nc3c2c(=O)n(C)c(=O)n3C)cc1 (stereo not given) | ? | 20µM* | -9.8% | -2.5% | ?
COc1ccccc1OC(C)C(=O)NNC(=S)NC1CCCC1 (stereo not given) | nt | nt | nt | nt | -18.4%
CCOc1cccc(C(=O)Nc2cccc(-c3nc4ncccc4o3)c2C)c1 | ? | ? | -7.3% | -2.3% | 17.8µM*
O=C(NCc1ccco1)C1CC2CCC1C2 (stereo not given) | -9.7 | 15.8µM* | 4.1% | 2.4% | -4.5%
SMILES | PNC assembly inh | HPGD inh | LMNA splice mod | Luc counter | ALDH1A1 inh
O=C(O)[C@@H](O)[C@@H](O)[C@@H](O)[C@@H](O)c1nc2ccccc2s1 | nt | 3.55µM* | nt | -5.7%[7.66 µM] | 2.0%[13.5 µM]
COc1ccc(NC(=O)c2nn(C)c3c2CS(=O)(=O)c2ccccc2-3)cc1Cl | nt | nt | 8.5%[46 µM] | nt | nt
COc1ccc(-c2nnc(SCC(=O)Nc3ccc(C)c(C)c3)s2)cc1 | nt | nt | 11.0%[46 µM] | nt | nt
CSc1ncnc2c1ncn2C1OC(CO)C(O)C1O (stereo not given) | nt | -14.0% | ? | -0.4% | 6.2%
O=C1OC(c2ccccc2)/C(=C(/O)c2ccc(Cl)cc2)C1=O (stereo not given) | 3.3 | 35.5µM* | 2.3% | -1.8% | 37.7µM*
Cc1noc(C)c1CSc1nnc(-c2ccccc2)n1N | 1.8 | 20µM* | 7.8% | 14.5% | 10µM*
CC1(C)CC(=O)c2cnc(NCC3CCCO3)nc2C1 (stereo not given) | ? | 22.4µM* | 3.0% | -0.7% | ?
O=C(Nc1ccc(Nc2ccccc2)cc1)C(Cl)Cl | -90.8* | 22.4µM* | -23.9% | -4.9% | 12.6µM*
COc1cc(/C=C2/SC(=S)N(CC3CCCO3)C2=O)ccc1O (stereo not given) | -16.0 | 25.1µM* | -4.1% | -10.4% | 0.141µM*
COc1cc(C2C(=O)N(C3CCCCC3)CC(=O)N2C2CCCCC2)ccc1OC(C)C (stereo not given) | nt | nt | -12.2%[46 µM] | nt | nt
CCN1CCN(CCCOc2ccccc2-c2ccccc2)CC1 | nt | nt | nt | -1.8% | 11.2µM*
CCOC(=O)c1oc2cc(O)c(CC)cc2c(=O)c1-c1ccc2c(c1)OCCO2 | 36.0 | -18.0% | ? | 0.4% | ?
